Assay results published in PubChem BioAssay (NCATS).
Results filed as inconclusive are left out. Entries that show only a call come without a potency. Active and inactive are the calls of the source. Calls come from the whole dose curve; as a rule, active = well fitted inhibition curve with a large enough effect; inconclusive = small, poorly fitted or top-dose-only effect; inactive = flat fitted curve, though single readings scatter.

These compounds were tested against Calcium and integrin-binding protein 1 (Homo sapiens) (UniProt Q99828) (assay: Primary qHTS for Identification of Calcium Integrin Binding Protein 1 (CIB1) Competitor (AID 1508620; note: top concentration of the series differs between compounds)). Details: CIB1-GST / FITC-alphaIIb peptide fluorescence polarization; series mostly up to 114 µM.
Chain of Calcium and integrin-binding protein 1 (Homo sapiens) (Q99828 whole entry, looked up): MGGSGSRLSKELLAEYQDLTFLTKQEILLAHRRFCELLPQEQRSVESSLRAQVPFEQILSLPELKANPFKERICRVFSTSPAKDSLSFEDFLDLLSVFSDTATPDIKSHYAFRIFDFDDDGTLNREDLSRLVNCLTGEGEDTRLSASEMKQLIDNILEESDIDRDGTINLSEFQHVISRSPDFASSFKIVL
Outline: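 Fluorescence polarization competition: GST-tagged CIB1 (1 uM final) preincubated with compound 15 min at room temperature, then FITC-labelled alphaIIb peptide (100 nM final) added. After 15 min at room temperature, polarization read at Ex 480/Em 540.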
For Cc1cc(Nc2nc(NC(C)c3ncc(F)cn3)ncc2Cl)n[nH]1 (stereo not drawn), the Potency was “inactive”. For COc1cc2c(c(OC)c1CC=C(C)C)C[C@H](c1ccc(O)cc1O)CO2, the Potency was “inactive”. In the case of COc1c(/C=C/C(C)(C)O)ccc2c1C(=O)OCc1cc(C)cc(O)c1O2, the Potency is reported as “inactive”. For CO[C@H]1/C=C\O[C@@]2(C)Oc3c(C)c(O)c4c(O)c(c5c(nc6cc(C)ccn65)c4c3C2=O)NC(=O)/C(C)=C\C=C/[C@H](C)[C@H](O)[C@@H](C)[C@@H](O)[C@@H](C)[C@H](OC(C)=O)[C@@H]1C, the Potency was “inactive”. In the case of COC(=O)[C@H](O)[C@H]1C(C)(C)[C@H](OC(=O)C(C)C)[C@@]2(O)C(=O)[C@]1(C)C1CC[C@]3(C)C(CC(=O)O[C@H]3c3ccoc3)[C@]13O[C@@H]32 (stereo partly drawn), the Potency is reported as “inactive”. With C[C@@H]1O[C@@H](O[C@H]2[C@H](O[C@H]3CC[C@@]4(C)C(CC[C@]5(C)C4C=C[C@]46OC[C@@]7(CCC(C)(C)C[C@H]74)[C@@H](O)C[C@]65C)[C@]3(C)CO)O[C@H](CO)[C@@H](O)[C@@H]2O[C@@H]2O[C@H](CO)[C@@H](O[C@@H]3O[C@@H](C)[C@H](O)[C@@H](O)[C@H]3O)[C@H](O)[C@H]2O)[C@H](O)[C@H](O)[C@H]1O (stereo partly drawn) the Potency was “inactive”. In the case of O=S(=O)(c1ccccc1)c1cnc2c(N3CCNCC3)cccc2c1, the Potency is reported as “inactive”. OC/C=C/c1ccc(O[C@@H]2O[C@H](CO)[C@@H](O)[C@H](O)[C@H]2O)cc1 was tested, and the Potency was “inactive”. CC(c1ncncc1F)C(O)(Cn1cncn1)c1ccc(F)cc1F (stereo not drawn) was tested, and the Potency was “inactive”. COc1cc2ncnc(Nc3cccc(Cl)c3F)c2cc1OC(=O)N1CCN(C)C[C@H]1C was tested, and the Potency was “inactive”. OCC1OC(Oc2cc(O)cc(/C=C/c3ccc(O)cc3)c2)C(O)C(O)C1O (stereo not drawn) was tested, and the Potency was “inactive”. CN1CCN(C(=O)c2ccc3cc(CCNc4ncnc5ccc(C#N)cc45)ccc3c2)CC1 was tested, and the Potency was “inactive”. With C=C1[C@H](OC(C)=O)[C@H]2[C@@H](OC(C)=O)[C@](C)(OC(C)=O)C[C@]2(OC(C)=O)C(=O)[C@H](C)/C=C/C(C)(C)C(=O)[C@H](OC(=O)C(C)C)[C@H]1OC(C)=O the Potency was “inactive”. COc1ccc(CCC(=O)c2c(O)cc(O)cc2O[C@@H]2O[C@H](CO)[C@@H](O)[C@H](O)[C@H]2O)cc1 was tested, and the Potency was “inactive”. In the case of CC(C)N(CCCCOCC(=O)NS(C)(=O)=O)c1cnc(-c2ccccc2)c(-c2ccccc2)n1, the Potency is reported as “inactive”. For CC(=O)O[C@H]1CC[C@H](C)[C@@]2(C)[C@H](OC(C)=O)c3c(C)coc3C(=O)[C@H]12, the Potency was “inactive”. For CC(C)=C/C=C\[C@H](C)[C@H]1CC[C@]2(C)C[C@@H]3C(C)=CC(=O)C3/C(CO)=C\C[C@@H]12 (stereo partly drawn), the Potency was “inactive”. For C=C(F)c1sc(CNCCCNc2cc(=O)c3ccccc3[nH]2)c(C)c1Br, the Potency was “inactive”. In the case of C=C1C(=O)O[C@@H]2C[C@H](C)[C@@]3(O)C=C(C(C)=O)[C@]4(CC3C[C@H]12)C(=O)O[C@H]1C[C@@H](C)C(CCC(C)=O)=CC[C@H]14 (stereo partly drawn), the Potency is reported as “inactive”. In the case of CC(=O)O[C@@H]1[C@H](O)[C@@H](O[C@@H]2O[C@@H](C)[C@H](O[C@@H]3OC[C@@H](O)[C@H](O[C@@H]4OC[C@@H](O)[C@H](O)[C@H]4O)[C@H]3O)[C@@H](O[C@@H]3O[C@H](CO)[C@@H](O)[C@H](O)[C@H]3O)[C@H]2O)[C@H](OC(=O)[C@]23CCC(C)(C)C[C@H]2C2=CCC4[C@@]5(C)CC[C@H](O[C@@H]6O[C@H](C(=O)O)[C@@H](O)[C@H](O[C@@H]7OC[C@@H](O)[C@H](O)[C@H]7O)[C@H]6O[C@@H]6O[C@H](CO)[C@H](O)[C@H](O)[C@H]6O)[C@@](C)(C=O)C5CC[C@@]4(C)[C@]2(C)CC3)O[C@@H]1C (stereo partly drawn), the activity change, negative = inhibition is reported as -6.59% [at 12.4 µM] (inactive). In the case of C=CC(C)(O)CC/C=C(\C)C(=O)OC1C(O)C(CO)OC(OC(=O)C23CCC(C)(C)CC2C2=CCC4C5(C)CCC(OC6OC(COC7OCC(OC(C)=O)C(O)C7OC7OC(COC(C)=O)C(O)C(O)C7O)C(O)C(O)C6O)C(C)(C)C5CCC4(C)C2(C)C(O)C3O)C1OC1OCC(OC2OCC(O)C(OC3OCC(O)C(O)C3O)C2O)C(O)C1O (stereo not drawn), the activity change, negative = inhibition is reported as 3.39% [at 12.4 µM] (inactive). With O=S(=O)(Nc1ccccn1)c1ccc(N=Cc2c(O)[nH]c3ccc4ncsc4c23)cc1 the Potency was “inactive”. In the case of C/C(=C/CO)CC[C@@H]1[C@@](C)(O)CCC2C(C)(C)CCC[C@]21C (stereo partly drawn), the Potency is reported as “inactive”. O=C(O)CCCCCC[C@H]1C(=O)NC(=O)N1CC[C@@H](O)C1CCCCC1 was tested, and the Potency was “inactive”. With CC(CCC1(O)OC2CC3C4CCC5CC(O[C@@H]6O[C@H](CO)[C@@H](O)[C@H](O)[C@H]6O[C@@H]6O[C@@H](C)[C@H](O)[C@@H](O)[C@H]6O)C(O)CC5(C)C4CCC3(C)C2C1C)CO[C@@H]1O[C@H](CO)[C@@H](O)[C@H](O)[C@H]1O (stereo partly drawn) the Potency was “inactive”. In the case of CC1(C)CCCC2(C)C(CO)C(CO)=CCC12 (stereo not drawn), the Potency is reported as “inactive”. For C/C=C/C=C/C(O)=C1\C(=O)[C@]2(C)C3C(C(=O)CC/C=C/C)=C(O)C4(C)C1[C@]1(C)O[C@@]4(O)[C@@]3(C)O[C@@]12O, the Potency was “inactive”. For CNC(C)C(=O)NC(C(=O)N1CCCC1c1nc(C(=O)c2ccc(F)cc2)cs1)C1CCCCC1 (stereo not drawn), the Potency was “inactive”. CC1(C)CCCC2(C)C1CC(=O)C13CC(CCC12)C(O)(CO)C3 (stereo not drawn) was tested, and the Potency was “inactive”. Fc1ccc2nc(CCC#Cc3ccccn3)cn2c1 was tested, and the Potency was “inactive”. COC1C(=O)CCC2(CO2)C1(O)C1(C)OC1CC=C(C)C (stereo not drawn) was tested, and the Potency was “inactive”. COc1cc2oc(-c3ccc(O)cc3O)cc2c(OC)c1CC=C(C)C was tested, and the Potency was “inactive”. For C=CC(C)(C)c1[nH]c2cc3c(cc2c1CC1NC(=O)C2=CCCN2C1=O)C=CC(C)(C)O3 (stereo not drawn), the Potency was “inactive”. With C=C(C(=O)O)[C@@H]1CC[C@@]2(C)CC[C@H](O)[C@@]2(C(C)=O)C1 the Potency was “inactive”. O=C1C=CC(O)(/C=C/C(=O)OC[C@H]2O[C@@H](Oc3ccc(O)cc3)[C@H](O)[C@@H](O)[C@@H]2O)C=C1 was tested, and the Potency was “inactive”. C=CC1C(OC2OC(CO)C(O)C(O)C2O)OC=C(C(=O)OC)C1CC(=O)OCC1C(C)C(O)CC1C(CO)COC(=O)CC1C(C(=O)O)=COC(OC2OC(CO)C(O)C(O)C2O)/C1=C\C (stereo not drawn) was tested, and the Potency was “inactive”. With O=C(C(c1ccccc1)c1ccccc1)N1CCN(CC(O)COc2cccc3ncccc23)CC1 (stereo not drawn) the Potency was “inactive”. In the case of CC/C=C/CC1=C(CCCCC(CCC(=O)O)OC(C)=O)CCC1=O (stereo not drawn), the Potency is reported as “inactive”.
